# EBNA-1 inhibitor – EBNA-1 DNA-binding inhibitors, primary screen, biochemical, fluorescence polarization | inhibition, % at 14.8 µM | 300,000 compounds, 0.34% hits; in the data active means inhibition above about 28%
# Rpn11 inh – Rpn11 (PSMD14) deubiquitinase inhibitors, primary screen, biochemical, fluorescence polarization, uHTS. 26S proteasome non-ATPase regulatory subunit 14 (Homo sapiens), O00487. human 26S proteasome, Ub4-pepOG fluorescence polarization; 20S core pre-blocked with epoxomicin. inhibition, % at 20 µM. 360,000 compounds, 0.59% hits. AID 588493, 2011;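 active means inhibition at 20 µM, scaled to each plate's controls, above about 33%, limit read from the data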
# TPT1 inh – Candida albicans TPT1 enzyme inhibitors, primary screen, biochemical, fluorescence polarization; tRNA 2'-phosphotransferase TPT1 (Candida albicans SC5314); 300,000 compounds, 0.81% hits; recombinant caTPT1, FP RNA substrate dephosphorylation; inhibition, % at 5 µM;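 active means inhibition above the mean of all tested compounds plus 3 SD, set per screening campaign, cut at about 24% in these data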;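 further: plate controls were DMSO alone for no effect and ferristatin control at 100 nM for full effect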
# dFosB act – activators of delta FosB homodimer, primary screen, biochemical, fluorescence polarization, TAMRA-CDK5 oligo, single point; activation, % at 25 µM; AID 493131, 2011; purified delta FosB; percent of positive-control signal above neutral wells; Protein FosB (Mus musculus), P13346; 340,000 compounds, 0.99% hits;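 active means mean activation above about 17%, with every replicate also reaching it, limit read from the data, passing the limit was not always enough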
# Target sequence (P13346 whole entry, looked up): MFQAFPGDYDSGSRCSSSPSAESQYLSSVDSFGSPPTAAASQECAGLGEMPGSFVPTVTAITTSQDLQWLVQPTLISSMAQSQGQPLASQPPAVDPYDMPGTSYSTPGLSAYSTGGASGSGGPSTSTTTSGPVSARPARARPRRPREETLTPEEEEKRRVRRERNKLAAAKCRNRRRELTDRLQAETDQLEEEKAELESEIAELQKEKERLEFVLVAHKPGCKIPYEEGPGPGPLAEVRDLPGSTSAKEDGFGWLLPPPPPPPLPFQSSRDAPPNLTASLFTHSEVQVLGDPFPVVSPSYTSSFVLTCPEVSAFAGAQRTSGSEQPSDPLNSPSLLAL
# NR3A LBD binder – binders of NR3A ligand-binding domain, primary screen, biophysical, differential scanning fluorimetry, uHTS. 340,000 compounds, 2.5% hits. NR3A LBD differential scanning fluorimetry, Tm shift; 0% = protein alone, 100% = glycine-bound protein. Tm shift relative to glycine control, % at 25 µM;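 active means melting temperature shift of at least 10% of the positive control shift, at one fixed dose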
# ZTA counter – ZTA (EBV) inhibition in EBNA-1 counter-screen. inhibition, % at 11 µM. AID 2234. 320,000 compounds, 0.15% hits. P03206. ZTA-DNA binding, fluorescence polarization; in the data active means inhibition above about 33%
# caTPT1 confirm – Candida albicans TPT1 inhibitors, confirmation, biochemical, fluorescence polarization, triplicate; inhibition, % at 5 µM; shares compounds with TPT1 inh; recombinant caTPT1, RNase T1 coupled; 2,400 compounds, 74% hits;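 active means inhibition above the primary screen limit, the mean inhibition of all tested compounds plus 3 SD, cut at about 25% in these data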
# RNase T1 inh – RNase T1 inhibitors, counter-screen for TPT1 inhibitor project, biochemical, fluorescence polarization; shares compounds with TPT1 inh; RNase T1 cleavage, 1536-well; inhibition, % at 5 µM; 2,400 compounds, 83% hits;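 active means inhibition above the solvent-only control well mean plus 3 SD, limit set per screening run, cut at about 23% in these data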;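 further: plate controls were DMSO wells with enzyme for no effect and wells without RNase T1 for full effect; inhibitors block cleavage so intact labeled substrate keeps polarization high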
# Target sequence (P00651 whole entry, looked up): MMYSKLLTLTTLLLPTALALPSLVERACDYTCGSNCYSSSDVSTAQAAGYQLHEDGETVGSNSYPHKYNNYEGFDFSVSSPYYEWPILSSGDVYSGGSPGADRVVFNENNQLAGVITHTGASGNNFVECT
# * hit, by the source's call; nt = not tested or not shown. An excerpt weighted towards active compounds, which were near 4.5% of everything screened.
SMILES,EBNA-1 inhibitor,Rpn11 inh,TPT1 inh,dFosB act,NR3A LBD binder,ZTA counter,caTPT1 confirm,RNase T1 inh
COc1ccc(C2C(C#N)=C(N)N(c3cccnc3)C3=C2C(=O)CCC3)cc1Cn1cc([N+](=O)[O-])cn1 (stereo unspecified),-14,29,37*,-8,-3,-15,43*,55*
Clc1ccc2c(NCc3ccccn3)ccnc2c1,-4,-10,-4,-4,-1,-10,nt,nt
C=CCSC1=N/C(=C\C=C\c2ccco2)C(=O)S1,4,37,29*,-18,-2,16,28*,38*
O=C1CC(C(F)(F)C(F)(F)C(F)(F)C(F)F)=Nc2ccccc2N1,7,0,75*,-4,2,1,9,14
c1ccc(-n2cnnc2SCc2nc3ccccc3s2)cc1,-2,17,33*,-13,0,13,49*,61*
COc1ccc(Cn2c(O)cc(=O)[nH]c2=O)cc1,-5,16,26*,2,-2,16,21,28*
Cc1ccc(C)c2nc3sc(C(=O)N4CCOCC4)c(N)c3cc12,-26,24,5,-5,3,-15,nt,nt
COc1ccc(CC(=O)N(C)C2CCCCC2)cc1S(=O)(=O)N1CCOCC1,2,2,0,-3,0,8,nt,nt
Cc1cccn2c(=O)c(/C=C3\SC(=S)NC3=O)c(NCCCN3CCOCC3)nc12,-4,nt,121*,-3,2,-4,122*,120*
Fc1cccc(Cl)c1CNCc1cccnc1,-9,0,-5,-1,1,-3,nt,nt
O=C(O)c1ccc(Nc2ccc([N+](=O)[O-])c3nonc23)cc1,nt,21,nt,2,-6,nt,nt,nt
Nc1c(C(=O)c2ccccc2)sc2nsc(SCCN3CCOCC3)c12,-4,nt,58*,nt,2,-4,63*,72*
CN(C)c1ccc(/C=C/C(=O)c2cc(Cl)ccc2O)cc1,-2,nt,40*,-27,-21,4,50*,60*
COCCCn1c(SCC(=O)O)nc2cc(OC)c(OC)cc2c1=N,-7,1,-3,-2,-3,-5,nt,nt
Cc1cc(Br)cnc1NC(=S)Nc1ccc(F)cc1F,7,6,-6,-8,1,-4,nt,nt
N#C/C(=C\c1ccc(N2CCOCC2)o1)C(=O)NC1CCCCC1,-4,nt,163*,-10,-1,-2,177*,169*
CN(C)CCN1C(=O)C(O)=C(C(=O)c2cc3ccccc3o2)C1c1ccc(N(C)C)cc1 (stereo unspecified),4,31,32*,-3,0,-7,21,35*
O=C(N/N=C/c1c(O)n(-c2ccccc2Cl)c(=O)c2ccccc12)C1COc2ccccc2O1 (stereo unspecified),3,34,26*,-10,-4,5,65*,79*
CC[n+]1c(/C=C/Nc2ccccc2)oc2ccccc21,-3,40,38*,-8,1,-2,52*,64*
CCc1nc2c(OCC(=O)C(C)(C)C)cccn2c1N(C)C(=O)c1ccco1,nt,-2,nt,nt,nt,nt,nt,nt
OC(c1ccccc1)C(NCCNCc1ccccc1)c1ccccc1 (stereo unspecified),nt,-1,nt,-2,0,nt,nt,nt
COc1ccccc1N=C1NC(=O)/C(=C/c2ccc(N(C)C)cc2)S1,-6,nt,119*,-9,-19,-14,131*,125*
Cc1c(C)c(C)c(CO/N=C/c2cccs2)c(C)c1C,-14,-12,-1,-2,1,-10,nt,nt
COc1cccc(S(=O)(=O)Nc2ccc(C(=O)NCc3ccco3)cc2)c1,4,0,28*,-1,0,-2,6,9
NC(=O)c1ccccc1NS(=O)(=O)c1cccs1,-9,5,0,3,1,-5,nt,nt
SMILES,EBNA-1 inhibitor,Rpn11 inh,TPT1 inh,dFosB act,NR3A LBD binder,ZTA counter,caTPT1 confirm,RNase T1 inh
COc1ccc(-c2ccc(-c3noc(-c4cccs4)n3)c(OC)n2)cc1,4,nt,26*,-8,-3,6,28*,39*
OCCNC(=S)NCCc1ccccc1,11,2,-2,3,-2,-20,nt,nt
N#C/C(=C/c1ccc(N2CCCCCC2)o1)c1ccc(Cl)cc1,-6,nt,158*,-15,-5,9,187*,172*
CC1C/C(=C/c2ccco2)C(=O)/C(=C/c2ccco2)C1 (stereo unspecified),5,nt,61*,nt,nt,16,62*,71*
COc1ccc(-c2c(C#Cc3ccsc3)c3cc(-c4ccc(C(N)=O)cc4)ccc3n2C)cc1,nt,8,nt,-2,-1,nt,nt,nt
CCOC(=O)CN1C(=O)Nc2ccc(Br)cc2C1c1ccccc1 (stereo unspecified),10,-2,-3,-9,-1,1,nt,nt
Cc1ccc(C)c(S(=O)(=O)N2CCN(C(=O)Cc3sc(C)nc3-c3ccc(F)cc3)CC2)c1,nt,-2,nt,-16,-1,nt,nt,nt
Cn1cc(C2=C(c3ccc(Cl)cc3Cl)C(=O)NC2=O)c2ccccc21,3,nt,81*,-16,-4,6,92*,95*
Cc1c(-c2ccc(O)cc2)nc2nc(-c3ccccc3)c(-c3ccccc3)nn12,7,nt,27*,nt,nt,11,49*,67*
COc1cc(/C=C2/C(=O)ON=C2C)cc(Cl)c1O,4,24,42*,0,26*,4,101*,113*
COc1ccc(C)cc1NC(=O)c1ccc(NS(=O)(=O)c2cccc3cccnc23)cc1,9,0,3,6,-2,-3,nt,nt
CCOc1cc(/C=N/N2CCOCC2)ccc1OCc1ccc(C(=O)OC)o1,-12,0,1,-10,-2,-10,nt,nt

# Source: PubChem BioAssay
